Activity calls are given as the source filed them. How the source made its calls: active means hit-call score of the fitted dose curve at least 0.9, where 1 is the maximum; inactive means score below 0.9.
Experiment: CCTE_Shafer_MEA_acute_network_burst_percentage: CCTE's Neural Acute Assay for Percentage of Network Bursts, Shafer Lab (AID 2284022);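 further: curves fitted for loss so actives lower network burst percentage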;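 on outcome: rat primary cortical neuron networks on multiwell MEA recorded 40 min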
How it was run: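 Rat cortical cultures, DIV 13/15; 20 min equilibration, 40 min baseline, compound 0.03-40 uM, 40 min recording, 37 C. Spikes: 300-5000 Hz band-pass, threshold 8x rms noise. Readout: % change in network-burst spike fraction; loss direction vs DMSO.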
In the case of `OC(CCl)CCl`, the outcome is reported as “inactive”. For `OCc1ccccc1`, the outcome was “inactive”. In the case of `Cc1ncc([C@@H](CCCCCCc2ccc3c(n2)NCCC3)CC(=O)O)cn1`, the outcome is reported as “inactive”. With `COCc1nnc(-c2ccc[n+]([O-])c2)n1-c1c(Cl)c(Cl)cc2[nH]c(=O)c(=O)[nH]c12` the AC50 was 29.2 µM (active). With `CCCCCCCC1CCC(=O)O1` (stereo unspecified) the outcome was “inactive”. With `O=S(=O)(O)c1ccc(N=Nc2c(O)ccc3cc(S(=O)(=O)O)ccc23)cc1` the outcome was “inactive”. In the case of `CCCc1ccccc1`, the outcome is reported as “inactive”. With `Cn1c(=O)c2[nH]cnc2n(C)c1=O` the outcome was “inactive”. With `CC[C@H](C)C(=O)O[C@H]1C[C@H](O)C=C2C=C[C@H](C)[C@H](CC[C@@H](O)C[C@@H](O)CC(=O)O)[C@H]21` the outcome was “inactive”. With `CC(C)C(=O)Nc1ccc([N+](=O)[O-])c(C(F)(F)F)c1` the AC50 was 34.4 µM (active). With `CCCCC(CC)C(=O)OCCOCCOCCOC(=O)C(CC)CCCC` (stereo unspecified) the outcome was “inactive”. In the case of `C=CCc1cc(S(=O)(=O)c2ccc(O)c(CC=C)c2)ccc1O`, the outcome is reported as “inactive”. For `CCc1ccc(O)c(C(C)(C)C)c1`, the outcome was “inactive”. In the case of `c1ccc(C(O[C@@H]2CCCN(CCc3ccc4c(c3)OCO4)C2)c2ccccc2)cc1`, the outcome is reported as “inactive”. In the case of `COc1cc2c(c(OC)c1OC)-c1ccc(OC)c(=O)cc1[C@@H](NC(C)=O)CC2`, the AC50 is reported as 4.03 µM (active). In the case of `CCCCCCCC/C=C\CCCCCCCC(=O)OC[C@@H](O)[C@H]1OC[C@H](O)[C@H]1O`, the outcome is reported as “inactive”. In the case of `COc1cc(C(C)C)c2c(c1)S(=O)(=O)N(COc1cc(=O)n3cccc(OCCN4CCCCC4)c3n1)C2=O`, the outcome is reported as “inactive”. With `c1ccc2cc3ccccc3cc2c1` the AC50 was 0.003 µM (active).

Experiment: CCTE_Shafer_MEA_acute_cross_correlation_area: CCTE's Neural Acute Assay for Area of Cross Correlation, Shafer Lab (AID 2284024);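 further: area under pooled inter-electrode spike cross-correlation near zero lag as percent change from own baseline; curves fitted for loss of cross-correlation area so actives lower synchrony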;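 on outcome: rat primary cortical neuron networks on 48-well MEA at DIV 13 or 15 with 40 min exposure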
How it was run: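 Rat cortical cultures, DIV 13/15, MEA; spikes detected at 8x rms noise (300-5000 Hz band-pass). Compound 0.03-40 uM, ≥3 wells each. Readout: % change in pooled inter-electrode cross-correlation area vs own baseline; DMSO negative control.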
In the case of `OC(CCl)CCl`, the outcome is reported as “inactive”. In the case of `OCc1ccccc1`, the outcome is reported as “inactive”. With `Cc1ncc([C@@H](CCCCCCc2ccc3c(n2)NCCC3)CC(=O)O)cn1` the outcome was “inactive”. For `COCc1nnc(-c2ccc[n+]([O-])c2)n1-c1c(Cl)c(Cl)cc2[nH]c(=O)c(=O)[nH]c12`, the outcome was “inactive”. With `CCCCCCCC1CCC(=O)O1` (stereo unspecified) the outcome was “inactive”. With `O=S(=O)(O)c1ccc(N=Nc2c(O)ccc3cc(S(=O)(=O)O)ccc23)cc1` the outcome was “inactive”. For `CCCc1ccccc1`, the outcome was “inactive”. In the case of `Cn1c(=O)c2[nH]cnc2n(C)c1=O`, the outcome is reported as “inactive”. With `CC[C@H](C)C(=O)O[C@H]1C[C@H](O)C=C2C=C[C@H](C)[C@H](CC[C@@H](O)C[C@@H](O)CC(=O)O)[C@H]21` the outcome was “inactive”. With `CC(C)C(=O)Nc1ccc([N+](=O)[O-])c(C(F)(F)F)c1` the outcome was “inactive”. In the case of `CCCCC(CC)C(=O)OCCOCCOCCOC(=O)C(CC)CCCC` (stereo unspecified), the outcome is reported as “inactive”. With `C=CCc1cc(S(=O)(=O)c2ccc(O)c(CC=C)c2)ccc1O` the outcome was “inactive”. In the case of `CCc1ccc(O)c(C(C)(C)C)c1`, the outcome is reported as “inactive”. In the case of `c1ccc(C(O[C@@H]2CCCN(CCc3ccc4c(c3)OCO4)C2)c2ccccc2)cc1`, the outcome is reported as “inactive”. For `COc1cc2c(c(OC)c1OC)-c1ccc(OC)c(=O)cc1[C@@H](NC(C)=O)CC2`, the outcome was “inactive”. With `CCCCCCCC/C=C\CCCCCCCC(=O)OC[C@@H](O)[C@H]1OC[C@H](O)[C@H]1O` the outcome was “inactive”. For `COc1cc(C(C)C)c2c(c1)S(=O)(=O)N(COc1cc(=O)n3cccc(OCCN4CCCCC4)c3n1)C2=O`, the outcome was “inactive”. For `c1ccc2cc3ccccc3cc2c1`, the AC50 was 0.00687 µM (active).

From PubChem BioAssay (EPA / NIEHS)
